Test in all cases: log2 ratio of Biotin-Ahx-Ub-VS probe labelling (fragment/DMSO); higher = less target engagement (more negative = stronger competition), active = hit call of the paper (q ≤ 0.05, log2 ratio ≤ -1)
Common to all, as to details: compound concentration: 200 uM; treatment time: 3 h

In one test the target is T1, ALG13 (UniProt Q9NP73).
T1 sequence (whole entry): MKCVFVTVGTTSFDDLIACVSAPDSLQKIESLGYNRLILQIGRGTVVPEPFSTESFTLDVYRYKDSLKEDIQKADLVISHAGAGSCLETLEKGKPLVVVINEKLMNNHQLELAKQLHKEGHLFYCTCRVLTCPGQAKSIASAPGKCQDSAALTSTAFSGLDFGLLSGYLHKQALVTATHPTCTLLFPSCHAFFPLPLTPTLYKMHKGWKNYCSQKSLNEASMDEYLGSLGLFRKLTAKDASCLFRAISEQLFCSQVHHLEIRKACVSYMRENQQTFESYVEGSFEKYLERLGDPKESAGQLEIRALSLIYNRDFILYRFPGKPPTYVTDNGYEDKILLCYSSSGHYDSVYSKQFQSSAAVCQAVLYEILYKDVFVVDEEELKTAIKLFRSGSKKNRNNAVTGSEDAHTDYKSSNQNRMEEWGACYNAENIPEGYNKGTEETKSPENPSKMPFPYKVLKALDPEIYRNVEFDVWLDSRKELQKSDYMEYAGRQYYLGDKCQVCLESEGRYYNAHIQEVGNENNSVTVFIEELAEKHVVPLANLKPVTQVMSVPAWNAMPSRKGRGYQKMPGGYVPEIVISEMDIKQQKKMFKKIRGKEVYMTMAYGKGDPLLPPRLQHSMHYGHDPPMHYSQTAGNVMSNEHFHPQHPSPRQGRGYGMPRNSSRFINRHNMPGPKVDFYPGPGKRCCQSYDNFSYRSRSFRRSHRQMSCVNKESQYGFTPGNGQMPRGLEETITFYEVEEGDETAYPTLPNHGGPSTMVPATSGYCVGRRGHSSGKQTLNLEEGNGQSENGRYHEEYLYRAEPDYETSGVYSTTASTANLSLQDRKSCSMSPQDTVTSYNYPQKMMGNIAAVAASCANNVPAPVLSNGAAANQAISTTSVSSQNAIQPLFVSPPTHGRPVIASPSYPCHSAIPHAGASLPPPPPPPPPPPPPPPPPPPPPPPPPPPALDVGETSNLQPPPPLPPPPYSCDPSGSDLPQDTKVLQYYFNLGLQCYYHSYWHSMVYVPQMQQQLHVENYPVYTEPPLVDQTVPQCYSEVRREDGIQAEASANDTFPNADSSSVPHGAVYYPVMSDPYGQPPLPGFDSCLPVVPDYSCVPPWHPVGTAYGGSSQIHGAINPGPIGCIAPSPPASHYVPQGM
In outline:
(§1)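 Labelled DUBs were enriched with NeutrAvidin, digested with LysC and trypsin, and run by diaPASEF LC-MS/MS. The labelling used Biotin-Ahx-Ub-VS at 0.5 µM final for 1 h on HEK293T lysate (495 µg per sample) previously treated in triplicate with fragment at 200 µM or vehicle for 3 h. Values are average log2 fragment/vehicle ratios by unpaired t-test on global-median-normalised Spectronaut quantities of proteins with ≥2 unique peptides.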

In the next test the target is ATXN3 (UniProt P54252). The gist of the method: as §1
For the next test, the target named is T2, BAP1 (UniProt Q92560).
T2 sequence (whole entry): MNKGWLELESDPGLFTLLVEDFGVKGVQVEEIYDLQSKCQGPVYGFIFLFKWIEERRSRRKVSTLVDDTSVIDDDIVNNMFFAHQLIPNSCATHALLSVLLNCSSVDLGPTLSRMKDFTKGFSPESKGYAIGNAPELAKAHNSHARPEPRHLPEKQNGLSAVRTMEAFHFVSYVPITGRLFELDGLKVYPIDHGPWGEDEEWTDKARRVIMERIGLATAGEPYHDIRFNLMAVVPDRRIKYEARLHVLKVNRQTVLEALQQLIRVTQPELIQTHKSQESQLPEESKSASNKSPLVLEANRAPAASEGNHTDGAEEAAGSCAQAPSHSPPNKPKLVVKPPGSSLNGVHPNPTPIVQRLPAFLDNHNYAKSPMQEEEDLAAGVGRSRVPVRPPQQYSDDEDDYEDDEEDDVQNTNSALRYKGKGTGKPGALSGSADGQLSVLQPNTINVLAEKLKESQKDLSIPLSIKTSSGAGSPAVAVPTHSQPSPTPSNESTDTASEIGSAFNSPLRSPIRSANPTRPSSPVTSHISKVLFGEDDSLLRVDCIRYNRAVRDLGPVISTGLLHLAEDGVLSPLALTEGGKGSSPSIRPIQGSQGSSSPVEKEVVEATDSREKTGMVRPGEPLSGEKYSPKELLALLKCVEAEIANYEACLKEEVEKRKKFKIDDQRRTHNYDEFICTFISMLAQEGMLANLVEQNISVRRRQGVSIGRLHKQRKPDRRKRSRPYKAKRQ
In outline: as §1

The target of a further test is EIF3F (UniProt O00303). The gist of the method:
as §1

For a further test, the target named is EIF3H (UniProt O15372). The gist of the method:
as §1

The target in another test is T3, FAM105A (UniProt Q9NUU6).
T3 sequence (whole entry): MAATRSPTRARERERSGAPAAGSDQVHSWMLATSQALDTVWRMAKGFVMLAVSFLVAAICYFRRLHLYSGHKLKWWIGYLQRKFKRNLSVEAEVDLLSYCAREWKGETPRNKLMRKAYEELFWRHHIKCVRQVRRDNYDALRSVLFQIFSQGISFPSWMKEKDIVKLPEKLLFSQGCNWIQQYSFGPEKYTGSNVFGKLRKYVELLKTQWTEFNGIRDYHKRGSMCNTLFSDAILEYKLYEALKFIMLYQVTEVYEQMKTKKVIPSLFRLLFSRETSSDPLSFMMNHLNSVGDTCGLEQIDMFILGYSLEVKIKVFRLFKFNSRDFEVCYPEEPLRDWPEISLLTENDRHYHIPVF
The gist of the method:
as §1

The target in another test is OTUB1 (UniProt Q96FW1). In outline:
as §1

The next test addresses T4, OTUD4 (UniProt Q01804).
T4 sequence (whole entry): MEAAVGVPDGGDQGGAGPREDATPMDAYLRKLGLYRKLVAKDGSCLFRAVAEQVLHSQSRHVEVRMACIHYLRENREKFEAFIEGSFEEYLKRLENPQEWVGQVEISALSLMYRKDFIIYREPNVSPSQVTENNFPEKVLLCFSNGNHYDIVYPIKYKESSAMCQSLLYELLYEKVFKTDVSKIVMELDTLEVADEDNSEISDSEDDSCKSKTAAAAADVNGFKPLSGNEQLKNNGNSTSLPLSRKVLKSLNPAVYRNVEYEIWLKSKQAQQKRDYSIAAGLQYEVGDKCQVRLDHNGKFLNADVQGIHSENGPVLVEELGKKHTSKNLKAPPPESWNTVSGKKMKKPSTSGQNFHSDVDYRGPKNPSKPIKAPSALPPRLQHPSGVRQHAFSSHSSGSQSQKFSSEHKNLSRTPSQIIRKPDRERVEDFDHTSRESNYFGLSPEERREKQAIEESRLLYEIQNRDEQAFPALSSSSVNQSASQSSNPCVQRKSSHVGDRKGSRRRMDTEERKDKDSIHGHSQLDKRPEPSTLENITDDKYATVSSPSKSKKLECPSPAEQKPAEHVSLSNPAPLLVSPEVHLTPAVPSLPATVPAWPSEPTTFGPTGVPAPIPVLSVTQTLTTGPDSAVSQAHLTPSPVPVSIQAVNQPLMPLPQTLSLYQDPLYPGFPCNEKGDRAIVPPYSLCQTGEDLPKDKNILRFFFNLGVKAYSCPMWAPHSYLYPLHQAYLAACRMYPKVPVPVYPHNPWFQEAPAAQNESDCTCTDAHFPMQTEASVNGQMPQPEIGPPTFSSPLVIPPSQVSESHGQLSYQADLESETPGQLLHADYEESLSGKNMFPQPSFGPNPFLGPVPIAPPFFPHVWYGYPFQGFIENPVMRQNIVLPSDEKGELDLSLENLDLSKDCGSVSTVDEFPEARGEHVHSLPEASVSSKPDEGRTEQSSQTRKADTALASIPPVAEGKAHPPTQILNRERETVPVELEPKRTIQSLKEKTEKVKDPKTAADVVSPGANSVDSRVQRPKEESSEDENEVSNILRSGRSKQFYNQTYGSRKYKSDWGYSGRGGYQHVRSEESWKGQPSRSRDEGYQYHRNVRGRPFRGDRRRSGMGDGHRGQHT
In outline: as §1

The target of another test is T5, OTUD5 (UniProt Q96G74).
T5 sequence (whole entry): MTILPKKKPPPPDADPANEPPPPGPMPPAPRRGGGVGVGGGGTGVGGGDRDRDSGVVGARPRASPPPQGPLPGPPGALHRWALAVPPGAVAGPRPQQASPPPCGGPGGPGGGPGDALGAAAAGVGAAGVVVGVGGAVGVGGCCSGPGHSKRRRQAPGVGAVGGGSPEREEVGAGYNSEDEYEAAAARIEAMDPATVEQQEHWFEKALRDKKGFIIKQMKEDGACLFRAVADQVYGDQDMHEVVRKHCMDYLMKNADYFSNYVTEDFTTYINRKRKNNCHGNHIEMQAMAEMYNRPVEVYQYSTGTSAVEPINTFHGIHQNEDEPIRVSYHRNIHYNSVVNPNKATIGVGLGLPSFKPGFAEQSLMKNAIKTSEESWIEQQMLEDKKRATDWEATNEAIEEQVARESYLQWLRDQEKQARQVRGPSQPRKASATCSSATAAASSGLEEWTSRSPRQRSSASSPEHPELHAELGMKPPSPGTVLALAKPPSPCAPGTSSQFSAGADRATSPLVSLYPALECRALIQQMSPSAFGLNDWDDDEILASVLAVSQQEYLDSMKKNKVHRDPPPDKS
In outline: as §1

Molecules are shown by their SMILES. Unmarked numbers belong to inactive results.

Chain of EIF3H (O15372 whole entry): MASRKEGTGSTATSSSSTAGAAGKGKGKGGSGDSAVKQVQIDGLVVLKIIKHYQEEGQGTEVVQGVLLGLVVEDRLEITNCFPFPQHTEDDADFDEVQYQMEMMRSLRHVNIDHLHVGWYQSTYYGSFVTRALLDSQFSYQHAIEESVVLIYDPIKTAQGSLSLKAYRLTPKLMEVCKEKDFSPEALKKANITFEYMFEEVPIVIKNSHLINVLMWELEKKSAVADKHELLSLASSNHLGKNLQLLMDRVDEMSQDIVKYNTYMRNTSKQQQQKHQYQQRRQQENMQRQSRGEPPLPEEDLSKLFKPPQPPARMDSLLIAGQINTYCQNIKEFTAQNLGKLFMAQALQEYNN
Chain of OTUB1 (Q96FW1 whole entry): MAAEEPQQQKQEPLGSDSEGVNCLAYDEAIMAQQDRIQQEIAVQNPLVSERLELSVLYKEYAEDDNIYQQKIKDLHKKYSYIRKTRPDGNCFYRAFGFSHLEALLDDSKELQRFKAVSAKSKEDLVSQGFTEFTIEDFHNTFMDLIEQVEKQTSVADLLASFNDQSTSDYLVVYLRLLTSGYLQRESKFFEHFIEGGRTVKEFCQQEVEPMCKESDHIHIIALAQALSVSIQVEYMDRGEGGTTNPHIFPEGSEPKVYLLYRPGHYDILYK
Chain of ATXN3 (P54252 whole entry): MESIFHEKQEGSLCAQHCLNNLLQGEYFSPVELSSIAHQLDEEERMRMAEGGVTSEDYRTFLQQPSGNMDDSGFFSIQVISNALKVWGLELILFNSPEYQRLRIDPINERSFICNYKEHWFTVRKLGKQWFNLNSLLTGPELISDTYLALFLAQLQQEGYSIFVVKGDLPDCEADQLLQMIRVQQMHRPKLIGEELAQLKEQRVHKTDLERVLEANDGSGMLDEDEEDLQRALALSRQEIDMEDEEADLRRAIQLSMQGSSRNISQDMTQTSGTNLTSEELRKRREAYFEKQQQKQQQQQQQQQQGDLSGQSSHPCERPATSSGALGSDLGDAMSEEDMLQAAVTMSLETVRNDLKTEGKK
Chain of EIF3F (O00303 whole entry): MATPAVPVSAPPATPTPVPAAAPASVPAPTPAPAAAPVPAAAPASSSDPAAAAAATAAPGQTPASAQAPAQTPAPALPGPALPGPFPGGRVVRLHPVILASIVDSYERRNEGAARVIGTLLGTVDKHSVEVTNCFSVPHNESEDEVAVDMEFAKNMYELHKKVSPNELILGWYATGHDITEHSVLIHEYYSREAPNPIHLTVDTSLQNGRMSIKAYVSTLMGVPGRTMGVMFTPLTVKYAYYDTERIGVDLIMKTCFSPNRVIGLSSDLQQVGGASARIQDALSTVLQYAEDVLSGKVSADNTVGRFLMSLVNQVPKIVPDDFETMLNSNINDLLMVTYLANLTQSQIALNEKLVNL

For `CCC1c2ccsc2CCN1C(=O)CCl` (stereo not drawn), the “log2 ratio of Biotin-Ahx-Ub-VS probe labelling” value (from here on “log2 ratio”) in the test with ALG13 is 0.127; with ATXN3, -0.424; with BAP1, -0.48; in the test with EIF3F, -0.262; in the test with EIF3H it was 0.089; with FAM105A, 0.09. Moreover, the “log2 ratio” value with OTUB1 was 0.0848; with OTUD4, -0.658; with OTUD5 it was -1.15 (active).
With `CN1c2ccccc2C(NC(=O)CCl)CS1(=O)=O` (stereo not drawn), the “log2 ratio” value in the test with ALG13 is -0.325; with ATXN3, -0.142; in the test with BAP1, -2.33 (active); in the test with EIF3F, -0.327; in the test with EIF3H, 0.0135; with FAM105A, 0.147. The “log2 ratio” value in the test with OTUB1 was -0.0194; with OTUD4 it was -1.65 (active); in the test with OTUD5, -0.14.
Consider `CN(C)C(=O)c1ccc(CNC(=O)CCl)cc1`, for which the “log2 ratio” value was 0.104 in the test with ALG13; -0.0706 in the test with ATXN3; -2.84 (active) with BAP1; 0.137 in the test with EIF3F; 0.092 with EIF3H; 0.248 in the test with FAM105A. Also, the “log2 ratio” value in the test with OTUB1 is -0.0918; with OTUD4 it was -0.365; with OTUD5, -0.146.
On to `O=C(CCl)N1CCCN(C(=O)c2ccc(Cl)cc2)CC1`, for which the “log2 ratio” value is -0.303 with ALG13; -0.712 with ATXN3; -0.719 in the test with BAP1; -0.31 with EIF3F; 0.393 in the test with EIF3H; 0.113 with FAM105A. Besides, the results for the “log2 ratio” value with OTUB1, in the test with OTUD4 and in the test with OTUD5 were -0.428, -0.424 and -0.688, respectively.
For the compound `Cc1nc(CC2CCN(C(=O)CCl)CC2)no1`, the “log2 ratio” value with ALG13 was -0.358; with ATXN3, -1.02 (active); in the test with BAP1, -1.08; in the test with EIF3F, -0.302; with EIF3H it was -0.111; with FAM105A it was -0.155. For the same compound, the “log2 ratio” value is -0.686 with OTUB1, -0.753 with OTUD4 and -0.888 in the test with OTUD5.
For `Cl.O=C(CCl)NCCc1ncc(F)cc1F`, the “log2 ratio” value is 0.103 with ALG13; -0.404 in the test with ATXN3; -1.21 (active) with BAP1; -0.289 with EIF3F; 0.21 with EIF3H; 0.131 in the test with FAM105A. Moreover, the “log2 ratio” value was -0.111 with OTUB1, -0.506 with OTUD4 and -0.474 in the test with OTUD5.
Turning to `CS(=O)(=O)N1CCCN(C(=O)CCl)CC1`, the “log2 ratio” value with ALG13 is -0.306; with ATXN3 it was -0.428; in the test with BAP1, -0.451; with EIF3F, -0.0174; with EIF3H, 0.332; with FAM105A it was -0.12. In addition, the “log2 ratio” value with OTUB1 was -0.478; in the test with OTUD4, -0.3; with OTUD5, -0.335.

Source of the values: the supplement of paper PMC11732987, “Enantioselective OTUD7B fragment discovery through chemoproteomics screening and high-throughput optimisation” (Communications Chemistry, 2025).
